Hits are enriched below; roughly 7.9% of the tested compounds scored in any of these assays.
SW480 rereplic: DNA re-replication induction in SW480 cells | SW480 DNA re-replication, Hoechst DNA content imaging, 48 h | Potency, µM (series often up to 46.1 µM), without a hit: top-dose re-replication activation, usual class: activators | hit rate 1.8% among 340,000; note: % of control where 0% means no effect; nearly all actives have a fitted effect of over 55% in size
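Cells (250 per well) received 23 nL compound or DMSO by pin tool and were kept 48 hr at 37 C, 5% CO2. Nuclei were then stained with Hoechst for 40 min and scanned for DNA content.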
HT1080NT lethal: kills 2HG-producing HT-1080-NT fibrosarcoma cells | HT-1080-NT fibrosarcoma viability, CellTiter-Glo ATP luminescence, 48 h | Potency, µM (highest dose often 46.1 µM), without a hit: top-dose activity, negative = less viability, most hits filed as cytotoxic | hit rate 1.6% among 360,000 | AID 686970;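 note: NT is the 2HG producing partner of a matched IDH1 knockdown line; 0% = DMSO-treated cells and -100% = media-only wells without cells; nearly all actives have a fitted effect of over 55% in size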
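Viability of the 2HG-overproducing fibrosarcoma line after 48 hours of compound exposure at 37 degrees C was determined by luminescence with CellTiter-Glo, and concentration-effect curves were then fitted and categorized.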
MCF10A rereplic: DNA re-replication induction in MCF 10a cells. MCF 10A DNA re-replication, Hoechst nuclear intensity, 48 h. Potency, µM (titrated, usually from 46.1 µM), without a hit: at the top dose activity, positive = re-replication, most hits filed as activators. hit rate 2.9% among 350,000. AID 624296; note: % of control where 0% means no effect; nearly all actives have a fitted effect of over 50% in size
HT1080 IDH1KD tx: HT-1080 IDH1 knockdown cell toxicity (counter line). AID 686971. Potency, µM (highest dose often 46.1 µM), without a hit: at the highest dose activity, negative = toxicity, usual class: cytotoxic. hit rate 2% among 360,000. HT-1080 IDH1 knockdown viability, ATP luminescence, 48 h;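 note: 0% = DMSO wells and -100% = cell-free medium wells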
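In this qHTS, HT-1080 cells depleted of IDH1 are exposed for 48 h at 37 °C to compound titrations. Toxicity is scored from CellTiter-Glo luminescence, with DMSO as full viability and medium alone as none.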
KB-3-1 tox: kills parental KB-3-1 adenocarcinoma cells; hit rate 1.4% among 400,000; AID 1347075; KB-3-1 viability, CellTiter-Glo ATP luminescence, 72 h; Potency, µM (highest dose often 46.1 µM), hits mostly cytotoxic; note: % is set by controls: 0 for no effect and ±100 for the full control effect; nearly all actives have a fitted effect of over 60% in size
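Cytotoxicity in the drug-sensitive parental line KB-3-1 was scored as loss of CellTiter-Glo luminescence following 72 h incubation with compound. Values come from curve fitting of normalized concentration-response data.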
KB-V1 MDR tox: kills drug-selected multidrug resistant KB-V1 cells. AID 1347076. KB-V1 MDR cells viability, CellTiter-Glo, 72 h. hit rate 3.4% among 400,000. Potency, µM (doses to about 46.1 µM), hits mostly cytotoxic; note: % is set by controls: 0 for no effect and ±100 for the full control effect; nearly all actives have a fitted effect of over 60% in size
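Luminescent ATP read-out (CellTiter-Glo, 10 min) measures survival of drug-selected KB-V1 MDR cells after 72 h, 37 degrees C compound exposure. Medium: phenol-red-free DMEM, 10% FBS. Values from fitted concentration-response curves.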
The depositor's hits bear a star; i = inactive; ? = inconclusive; nt = not tested or not shown; [ ] = another dose, or the depositor's remark. Calls come from the whole dose curve; as a rule, active = well fitted curve in the direction sought with a large enough effect; inconclusive = small, poorly fitted or top-dose-only effect, or another doubt; inactive = no such curve, though single readings can be large; an effect the other way counts as inactive or inconclusive. Potency is the fitted concentration of half-maximal effect.

SMILES	SW480 rereplic	HT1080NT lethal	MCF10A rereplic	HT1080 IDH1KD tx	KB-3-1 tox	KB-V1 MDR tox
CC(C)[C@H](NC(=O)C1CCCC1)c1nc2ccccc2[nH]1	?	-6.2%	9.2µM*	-8.5%	i	i
O=C(CSc1nc2c(sc3ccccc32)c(=O)n1CCc1ccccc1)NCc1ccco1	-3.8%	-12.7%	-1.9%	0.2%	i	2.06µM*
COc1ccc(C2=Nn3c(nnc3-c3ccccc3F)SC2)cc1OCC1CC1	18.4µM*	nt	?	nt	13µM*	?
CCOc1cc(NC(=O)CC(C)C)c(OCC)cc1NC(=O)CCn1nnc2ccccc21	-1.7%	-0.7%	-1.7%	-0.5%	?	4.11µM*
CCCCOc1ccc(Nc2cc(Cl)ccc2C(=O)O)cn1	7.1%	-17.3%	16.4µM*	-11.0%	i	i
COc1ccc(NC(=O)Cn2cnc3ccc(S(=O)(=O)N4CCC(C)CC4)cc3c2=O)cc1OC	nt	nt	nt	nt	i	i
NC(=O)N1CCC2(CC1)NC(=O)N(c1ccccc1)N2	-51.8%	10.3µM*	0.2%[9.22 µM]	6.51µM*	i	i
COc1ccc(Cl)cc1-c1cc(C(=O)NCc2cccc(C(F)(F)F)c2)[nH]n1	nt	?	nt	?	i	i
CCn1cc(C(=O)OCC(=O)c2cc(C)n(-c3ccccc3)c2C)c(=O)c2ccc(C)nc21	0.0%	-13.9%	-8.1%	-11.5%	i	i
NC(=S)NCc1cccnc1	-6.7%	18.0%	10.6%	14.9%	i	i
COc1ccc2nc3cc(Cl)ccc3c(Nc3ccc(O)c(CN4CCN(C)CC4)c3)c2c1	?	?	17.0%	16.4µM*	?	?
O=C1c2ccccc2CCc2ccccc21	-1.1%	14.3%	-2.1%	22.1%	i	i
CC1CCc2sc(C(=O)OCC(=O)NCc3ccc(F)cc3)cc2C1 (centres undefined)	?	?	18.7%	20.6µM*	?	?
CCOC(=O)C1=NN(c2ccccc2)C2=NC(C)=C(C(=O)OC)C(c3ccc(C)cc3)N12 (centres undefined)	0.0%	-3.8%	1.9%	-3.4%	i	14.6µM*
CCCC1S/C(=N/N=C/c2ccc(OC)cc2)N(Cc2ccccc2)C1=O (centres undefined)	-3.3%[9.22 µM]	2.1%	?	-8.0%	i	i
COc1ccc2oc(=O)c(-c3nnc(NCc4ccco4)s3)cc2c1	8.91µM*	-21.3%	7.31µM*	?	?	?
CCc1cc(C(=O)Nc2c(C)nn(Cc3ccccc3Cl)c2C)no1	nt	nt	nt	nt	i	i
O=C(COC(=O)c1ccc[n+]([O-])c1)Nc1ccc([N+](=O)[O-])cc1C(F)(F)F	?	-0.8%	0.1%	-2.9%	i	i
CC(=O)Nc1ccc(NC(=O)C(NC(=O)c2ccc(Cl)cc2)C(C)C)cc1 (centres undefined)	nt	7.6%	nt	-1.6%	i	i
Cc1cccc(-c2noc(CNC(=O)c3ccoc3C)n2)c1	27.0%	-1.6%	20.6µM*	-6.0%	i	i
CCOc1ccc(C(c2c(NC(=O)c3ccccc3)sc(C)c2C)N2CCN(CCO)CC2)cc1 (centres undefined)	3.66µM*	?	?	?	?	?
CC(C)(C)NC(=O)C(c1ccc(-c2ccccc2)cc1)N(C[C@H]1CC[C@@H]([C@@H]2CC[C@H](CO)O2)O1)C(=O)c1cccc(Cl)c1 (some centres undefined)	9.5%[9.22 µM]	-1.6%	?	-23.5%	14.6µM*	i
S=C(Nc1ccc(Nc2ccccc2)cc1)NC1CCCCCC1	20.6µM*	?	13.1%	?	?	?
CCN(CC)c1sc(S(=O)(=O)c2ccccc2)nc1S(=O)(=O)c1ccc(C)cc1	nt	nt	nt	nt	i	?
O=C(/C=N/NC(=O)c1ccccc1Br)c1ccccc1	-9.6%[1.84 µM]	-3.2%	-28.0%	-8.2%	i	i
SMILES	SW480 rereplic	HT1080NT lethal	MCF10A rereplic	HT1080 IDH1KD tx	KB-3-1 tox	KB-V1 MDR tox
CCOC(=O)c1c(C)n(C)c2ccc(O)c(CN3CCN(C)CC3)c12	-0.2%	5.4%	6.7%	0.1%	i	i
O=S(=O)(c1ccc(Cl)cc1)c1snnc1-c1ccccc1	?	11.6µM*	?	7.31µM*	5.8µM*	?
Cc1ccc(S(=O)(=O)N2CCC(=O)c3ccccc32)cc1	nt	-7.5%	nt	-1.1%	i	i
Cc1cccc(-c2nnc(NC(=O)c3ccc(Cl)cc3)o2)c1	?	?	14.6µM*	?	?	13µM*
COc1ccc(NC(=O)CSc2nc3ccccc3n2CC(=O)Nc2cccc(C)c2C)cc1	nt	nt	nt	nt	i	i
CCCCn1cc(S(=O)(=O)c2ccc(Cl)cc2)c(=O)c2cc(F)c(N3CCCCC3)cc21	nt	nt	nt	nt	i	i
Cn1c(=O)c2cc(NC(=O)Cc3cccnc3)ccc2n1-c1ccc2ccccc2c1	nt	?	nt	18.4µM*	?	?
O=C(Nc1ccccc1Cl)c1ccc(=O)[nH]n1	?	8.6%	9.1%	14.7%	7.31µM*	8.2µM*
Cc1cc(C(=O)CCl)c(C)n1-c1cccc([N+](=O)[O-])c1	?	?	?	?	16.4µM*	23.1µM*
C[N+](C)(C)CC(=O)N/N=C/c1c2ccccc2cc2ccccc12	29.7%	-2.0%	18.4µM*	0.9%	i	?
CCC(Oc1ccccc1)C(=O)Nc1nnc(S(=O)(=O)N(CC)CC)s1 (centres undefined)	nt	nt	nt	nt	i	i
O=C(CSc1nc2ncc(Cl)cc2[nH]1)Nc1ccccc1-c1ccccc1	?	?	?	?	i	i
CCOC(=O)Nc1ccc(N2CCOCC2)c(S(=O)(=O)Nc2ccc(Cl)cc2)c1	20.6µM*	?	?	?	i	?
Cc1[nH]c2ccccc2c1C(=O)COC(=O)C1CC(=O)N(Cc2ccccc2)C1 (centres undefined)	-1.2%	2.6%	0.2%	3.2%	i	i
O=P(O)(OCc1ccccc1)OCc1ccccc1	-16.2%	29.1%	-27.4%	7.6%	i	i
C=CCN(C)CCCCCCOc1ccc(C(=O)c2ccc(Br)cc2)c(F)c1	nt	nt	nt	nt	i	i
CCCN1CNc2c(c(=O)[nH]c(=S)n2Cc2ccc(OC)c(OC)c2)C1	nt	9.8%	nt	22.1%	nt	nt
CCOc1ccc2nc(N(CCCN(C)C)C(=O)c3ccc(S(=O)(=O)N4CCCC4)cc3)sc2c1	3.5%	-17.3%	-6.0%	-11.0%	i	i
CCOCCCNC(=O)/C(C#N)=C/c1cc(OC)c(O)c([N+](=O)[O-])c1	?	6.51µM*	4.61µM*	4.61µM*	7.31µM*	5.8µM*
O=C(NCCc1ccccc1)c1c(O)c2ccccc2[nH]c1=O	4.0%	1.1%	12.6%	0.7%	i	i
O=C(c1ccc2c(c1)CCN2S(=O)(=O)c1ccc(Cl)cc1)N1CCN(c2ccccc2)CC1	nt	nt	nt	nt	i	i

Screening results deposited in PubChem BioAssay by National Center for Advancing Translational Sciences (NCATS).
